# Measured values from the supplement of paper PMC10849652.
# The full data set covers some 8,800 targets. This sample favours those with a hit. About 0.5% of all pairs of compound and target were hits. A number with no mark means an inactive call.
# Columns and labels:
# Assay in all cases: log2 fold change, soluble protein after heating vs DMSO (PISA); higher = thermal stabilisation; K562 lysate, 10 uM; active = over 0.2 and 3.5 SD of the protein, either way, in both replicates (recomputed)
# [1] = compound: CS(=O)(=O)CCNCc1ccc(-c2ccc3ncnc(Nc4ccc(OCc5cccc(F)c5)c(Cl)c4)c3c2)o1 [lapatinib]
# In short: (§1)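 Soluble protein was defined as the supernatant remaining after 21,000xg for 90 min, following pooling of heated aliquots and adjustment to 0.5% NP-40 at 4°C. Before that, crude K562 extract at 1 mg/mL protein in PBS pH 7.4 with 1 mM MgCl2 was treated with 10 μM compound for 30 min and heated for 3 min across 48°C-58°C. Quantification used TMTpro 16plex LC-MS/MS with channel sums equalised, and values are log-two fold changes in thermal stability relative to solvent controls from duplicates.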
# [2] = compound: CS(=O)(=O)N1CCN(Cc2cc3nc(-c4cccc5[nH]ncc45)nc(N4CCOCC4)c3s2)CC1 [pictilisib]
# In short: as §1
# [3] = compound: C[C@@H](Oc1cc(-c2cnn(C3CCNCC3)c2)cnc1N)c1c(Cl)ccc(F)c1Cl [crizotinib]
# In short: as §1
# [4] = compound: C[C@H](C1=CC=C(C=C1)C(=O)NC2=C3C=CNC3=NC=C2)N
# In short: as §1
# [5] = compound: C[C@H](Nc1ncnc2nc[nH]c12)c1cc2cccc(Cl)c2c(=O)n1-c1ccccc1 [duvelisib]
# In short: as §1
# [6] = compound: Cc1cc(Nc2cc(CN3CCOCC3)c3nc(C)c(Cc4ccc(Cl)cc4F)n3n2)n[nH]1 [gandotinib]
# In short: as §1
# [7] = compound: Cc1cc(Nc2cc(N3CCN(C)CC3)nc(Sc3ccc(NC(=O)C4CC4)cc3)n2)n[nH]1 [tozasertib]
# In short: as §1
# [8] = compound: Cc1ccc(-n2nc(C(C)(C)C)cc2NC(=O)Nc2ccc(OCCN3CCOCC3)c3ccccc23)cc1 [doramapimod]
# In short: as §1
# [9] = compound: Cc1ccc(NC(=O)c2ccc(CN3CC[C@H](N(C)C)C3)c(C(F)(F)F)c2)cc1Nc1nccc(-c2cncnc2)n1 [bafetinib]
# In short: as §1
# [10] = compound: Cc1cccc(CC(=O)N2CCc3c2ccc(-c2cn(C)c4ncnc(N)c24)c3F)n1
# In short: as §1
# UniProt Q15506, sequence (Q15506 whole entry, looked up): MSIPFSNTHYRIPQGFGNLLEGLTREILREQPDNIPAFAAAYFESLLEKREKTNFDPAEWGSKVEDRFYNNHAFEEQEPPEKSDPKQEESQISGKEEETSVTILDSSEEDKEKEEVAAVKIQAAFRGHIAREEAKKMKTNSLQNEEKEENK
# UniProt P62318, sequence (P62318 whole entry, looked up): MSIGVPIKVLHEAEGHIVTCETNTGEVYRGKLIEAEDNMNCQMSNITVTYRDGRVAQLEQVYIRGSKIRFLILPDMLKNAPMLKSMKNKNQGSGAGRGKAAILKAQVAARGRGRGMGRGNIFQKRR
# UniProt Q96BI1, sequence (Q96BI1 whole entry, looked up): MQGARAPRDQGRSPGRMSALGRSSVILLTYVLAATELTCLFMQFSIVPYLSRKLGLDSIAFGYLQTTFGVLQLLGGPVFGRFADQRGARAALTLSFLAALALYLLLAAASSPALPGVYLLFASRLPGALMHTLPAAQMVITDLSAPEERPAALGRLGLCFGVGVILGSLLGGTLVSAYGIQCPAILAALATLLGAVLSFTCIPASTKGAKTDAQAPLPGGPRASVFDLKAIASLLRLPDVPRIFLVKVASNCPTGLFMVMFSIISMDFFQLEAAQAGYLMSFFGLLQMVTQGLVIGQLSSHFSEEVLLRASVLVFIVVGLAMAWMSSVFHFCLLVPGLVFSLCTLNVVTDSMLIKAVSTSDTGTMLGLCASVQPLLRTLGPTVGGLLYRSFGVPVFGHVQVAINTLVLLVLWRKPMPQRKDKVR
# UniProt Q92844, sequence (Q92844 whole entry, looked up): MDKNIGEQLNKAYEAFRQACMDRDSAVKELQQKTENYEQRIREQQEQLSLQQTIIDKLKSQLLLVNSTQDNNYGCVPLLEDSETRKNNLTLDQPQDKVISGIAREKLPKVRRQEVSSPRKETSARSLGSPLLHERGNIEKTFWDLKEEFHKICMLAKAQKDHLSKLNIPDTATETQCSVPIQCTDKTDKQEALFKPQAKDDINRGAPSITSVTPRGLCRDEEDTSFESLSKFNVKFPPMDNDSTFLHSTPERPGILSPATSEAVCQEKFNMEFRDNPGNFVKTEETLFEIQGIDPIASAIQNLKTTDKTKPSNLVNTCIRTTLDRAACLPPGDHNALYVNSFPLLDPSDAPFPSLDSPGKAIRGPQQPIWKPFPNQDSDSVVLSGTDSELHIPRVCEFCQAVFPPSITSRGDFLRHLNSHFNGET
# UniProt Q8TCT8, sequence (Q8TCT8 whole entry, looked up): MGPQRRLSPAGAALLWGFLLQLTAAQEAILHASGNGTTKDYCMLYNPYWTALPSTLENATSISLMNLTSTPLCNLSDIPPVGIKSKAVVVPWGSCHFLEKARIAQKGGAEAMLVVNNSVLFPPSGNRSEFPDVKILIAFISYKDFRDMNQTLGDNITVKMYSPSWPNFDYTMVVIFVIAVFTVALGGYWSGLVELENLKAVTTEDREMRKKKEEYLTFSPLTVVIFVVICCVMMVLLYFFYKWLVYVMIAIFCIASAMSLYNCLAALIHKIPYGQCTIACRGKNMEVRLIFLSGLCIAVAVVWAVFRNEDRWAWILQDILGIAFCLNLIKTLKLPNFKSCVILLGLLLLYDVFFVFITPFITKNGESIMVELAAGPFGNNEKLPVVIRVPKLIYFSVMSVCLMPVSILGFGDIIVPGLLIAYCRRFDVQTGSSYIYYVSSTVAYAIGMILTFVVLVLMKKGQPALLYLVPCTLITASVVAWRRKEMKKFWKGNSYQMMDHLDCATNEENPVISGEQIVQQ
# UniProt Q13148, sequence (Q13148 whole entry, looked up): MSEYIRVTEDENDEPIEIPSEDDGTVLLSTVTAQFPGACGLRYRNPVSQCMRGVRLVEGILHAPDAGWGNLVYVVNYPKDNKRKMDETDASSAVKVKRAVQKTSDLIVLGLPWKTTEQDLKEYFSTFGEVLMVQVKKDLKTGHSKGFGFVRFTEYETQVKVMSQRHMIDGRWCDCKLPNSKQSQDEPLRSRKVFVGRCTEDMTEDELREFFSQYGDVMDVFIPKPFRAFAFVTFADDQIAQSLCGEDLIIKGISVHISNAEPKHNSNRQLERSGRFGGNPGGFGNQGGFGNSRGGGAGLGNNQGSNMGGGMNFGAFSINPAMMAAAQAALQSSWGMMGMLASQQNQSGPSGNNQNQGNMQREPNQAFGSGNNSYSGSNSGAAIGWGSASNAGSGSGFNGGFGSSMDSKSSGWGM
# UniProt Q9C0B7, sequence (Q9C0B7 whole entry, looked up): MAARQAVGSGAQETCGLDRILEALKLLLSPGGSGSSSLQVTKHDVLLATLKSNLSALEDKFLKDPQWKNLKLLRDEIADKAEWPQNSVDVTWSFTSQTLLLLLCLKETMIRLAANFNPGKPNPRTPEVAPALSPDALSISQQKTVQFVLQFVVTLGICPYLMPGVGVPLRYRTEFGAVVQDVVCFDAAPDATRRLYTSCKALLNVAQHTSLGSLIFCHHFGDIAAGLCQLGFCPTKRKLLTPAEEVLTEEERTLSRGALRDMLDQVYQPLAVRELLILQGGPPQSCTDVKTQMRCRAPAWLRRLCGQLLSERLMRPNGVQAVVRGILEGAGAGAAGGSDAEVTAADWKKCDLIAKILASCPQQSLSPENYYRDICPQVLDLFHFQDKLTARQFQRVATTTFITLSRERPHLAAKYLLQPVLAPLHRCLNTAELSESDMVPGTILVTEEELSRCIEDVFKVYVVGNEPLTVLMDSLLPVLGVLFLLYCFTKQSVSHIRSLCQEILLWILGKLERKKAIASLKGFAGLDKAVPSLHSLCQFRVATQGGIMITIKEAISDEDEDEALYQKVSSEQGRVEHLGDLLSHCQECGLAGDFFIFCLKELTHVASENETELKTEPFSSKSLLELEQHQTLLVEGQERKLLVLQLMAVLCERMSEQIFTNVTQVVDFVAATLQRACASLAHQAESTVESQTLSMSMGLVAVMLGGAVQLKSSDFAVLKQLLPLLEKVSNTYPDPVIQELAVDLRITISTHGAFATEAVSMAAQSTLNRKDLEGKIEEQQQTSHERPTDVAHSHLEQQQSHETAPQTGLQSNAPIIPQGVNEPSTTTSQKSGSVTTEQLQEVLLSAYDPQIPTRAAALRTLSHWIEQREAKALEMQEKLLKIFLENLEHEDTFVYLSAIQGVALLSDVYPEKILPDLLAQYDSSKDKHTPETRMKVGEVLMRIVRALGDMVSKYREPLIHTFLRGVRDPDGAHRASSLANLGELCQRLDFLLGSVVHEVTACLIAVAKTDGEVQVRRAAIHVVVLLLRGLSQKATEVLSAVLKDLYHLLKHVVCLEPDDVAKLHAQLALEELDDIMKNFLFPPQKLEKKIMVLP
# UniProt Q13242, sequence (Q13242 whole entry, looked up): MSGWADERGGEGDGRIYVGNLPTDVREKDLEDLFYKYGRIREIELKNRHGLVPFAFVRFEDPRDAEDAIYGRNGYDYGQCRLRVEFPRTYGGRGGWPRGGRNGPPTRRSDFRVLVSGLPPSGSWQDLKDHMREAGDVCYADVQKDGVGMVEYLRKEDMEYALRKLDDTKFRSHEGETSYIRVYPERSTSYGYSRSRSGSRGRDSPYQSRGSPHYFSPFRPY
# UniProt Q16563, sequence (Q16563 whole entry, looked up): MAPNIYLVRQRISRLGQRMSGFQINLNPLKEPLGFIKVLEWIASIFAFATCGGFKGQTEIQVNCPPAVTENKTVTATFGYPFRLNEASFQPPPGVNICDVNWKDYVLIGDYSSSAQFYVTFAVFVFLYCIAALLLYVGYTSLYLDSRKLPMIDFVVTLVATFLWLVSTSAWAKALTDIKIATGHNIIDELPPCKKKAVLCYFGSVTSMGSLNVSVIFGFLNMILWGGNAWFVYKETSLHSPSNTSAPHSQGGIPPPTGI
# UniProt Q6NXT4, sequence (Q6NXT4 whole entry, looked up): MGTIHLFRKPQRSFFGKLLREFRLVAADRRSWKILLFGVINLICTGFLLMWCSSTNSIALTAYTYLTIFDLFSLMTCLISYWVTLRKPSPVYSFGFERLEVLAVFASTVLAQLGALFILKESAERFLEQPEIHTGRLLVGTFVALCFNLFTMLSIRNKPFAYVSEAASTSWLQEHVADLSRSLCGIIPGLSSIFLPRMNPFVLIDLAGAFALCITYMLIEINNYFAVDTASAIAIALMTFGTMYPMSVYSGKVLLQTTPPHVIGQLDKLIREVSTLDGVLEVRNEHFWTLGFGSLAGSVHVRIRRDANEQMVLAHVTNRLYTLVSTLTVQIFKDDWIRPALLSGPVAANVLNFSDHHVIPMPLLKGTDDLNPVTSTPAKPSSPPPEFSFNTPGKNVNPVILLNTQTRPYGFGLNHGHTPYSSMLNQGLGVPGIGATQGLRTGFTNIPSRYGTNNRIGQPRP
# UniProt P41440, sequence (P41440 whole entry, looked up): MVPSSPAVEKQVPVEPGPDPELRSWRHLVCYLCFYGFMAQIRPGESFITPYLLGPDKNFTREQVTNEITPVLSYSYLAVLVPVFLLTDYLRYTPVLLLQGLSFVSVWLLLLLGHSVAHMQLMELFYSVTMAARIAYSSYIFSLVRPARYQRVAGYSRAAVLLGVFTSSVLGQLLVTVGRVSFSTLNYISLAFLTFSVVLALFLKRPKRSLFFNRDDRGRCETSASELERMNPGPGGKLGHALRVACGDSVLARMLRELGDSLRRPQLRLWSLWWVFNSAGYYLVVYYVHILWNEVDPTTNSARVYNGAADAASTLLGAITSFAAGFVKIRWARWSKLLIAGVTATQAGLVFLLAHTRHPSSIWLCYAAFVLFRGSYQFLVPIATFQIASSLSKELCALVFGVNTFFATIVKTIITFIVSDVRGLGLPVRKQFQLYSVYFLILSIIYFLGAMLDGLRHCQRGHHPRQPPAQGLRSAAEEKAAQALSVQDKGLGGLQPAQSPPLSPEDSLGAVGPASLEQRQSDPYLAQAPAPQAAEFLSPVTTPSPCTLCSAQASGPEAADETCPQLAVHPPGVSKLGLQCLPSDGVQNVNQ
# UniProt B2RUZ4, sequence (B2RUZ4 whole entry, looked up): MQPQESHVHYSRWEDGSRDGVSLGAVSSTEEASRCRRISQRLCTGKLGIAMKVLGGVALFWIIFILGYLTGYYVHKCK
# UniProt Q9UJC5, sequence (Q9UJC5 whole entry, looked up): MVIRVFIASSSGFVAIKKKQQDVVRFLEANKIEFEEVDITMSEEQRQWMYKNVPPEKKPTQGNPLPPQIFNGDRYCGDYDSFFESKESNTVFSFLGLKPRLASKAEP
Target,log2 fold change [1],log2 fold change [2],log2 fold change [3],log2 fold change [4],log2 fold change [5],log2 fold change [6],log2 fold change [7],log2 fold change [8],log2 fold change [9],log2 fold change [10]
SNRPD3 (UniProt P62318),-0.027,-0.06,0.008,-0.233 (active),0.052,0.102,0.028,0.014,0.069,0.11
SPPL2A (UniProt Q8TCT8),-0.002,-0.059,-0.127,-0.302,–,-0.093,0.082,-0.032,-0.127,0.1
STK24 (UniProt B4DR80),0.006,0,0.044,0.034,-0.016,0.089,0.001,-0.054,0.004,0
SLC19A1 (UniProt P41440),-0.055,0.005,-0.002,-0.203 (active),-0.037,0.148,-0.021,0.004,-0.053,0.07
SRSF9 (UniProt Q13242),0.014,0.046,0.006,-0.019,0.011,-0.003,0.019,0.085,-0.028,0.053
SPHK1 isoform 2 (UniProt Q9NYA1),-0.039,0.001,-0.018,-0.028,0.013,0.033,0.122,0.073,-0.007,-0.041
STK3 isoform 2 (UniProt Q13188),-0.045,0.02,0.299,-0.029,-0.058,0.468 (active),0.224,-0.035,0.001,0.122
SIX5 (UniProt Q8N196),-0.105,0.015,-0.075,0.22,0.039,-0.48 (active),–,0.143,-0.009,-0.306
TANGO6 (UniProt Q9C0B7),-0.054,-0.002,-0.065,-0.102,0.005,0.037,-0.023,0.014,-0.064,0.115
TANK (UniProt Q92844),0.038,-0.03,0.27,0.021,-0.026,0.141,0.108,-0.038,0.023,-0.162
TARDBP (UniProt Q13148),0.002,0.145,0.018,0.005,-0.045,0.115,0.022,0.282,-0.055,0.044
STUB1 (UniProt Q9UNE7),-0.01,-0.012,-0.035,0.004,-0.01,-0.073,-0.006,0.019,-0.054,0.05
SH3BGRL2 (UniProt Q9UJC5),0.021,0.012,-0.025,0.342 (active),-0.007,-0.116,-0.078,0.021,-0.058,-0.184
SNUPN (UniProt O95149),0.026,-0.083,-0.03,-0.009,–,-0.036,0.023,-0.002,-0.061,0.006
SLC30A6 isoform 2 (UniProt Q6NXT4),0.115,-0.027,0.009,-0.095,–,0.048,0.114,-0.058,0.034,0.116
SHC1 isoform 6 (UniProt P29353),0.019,-0.057,0.001,0.577 (active),0.005,-0.106,0.005,0.065,-0.034,-0.175
SYPL1 (UniProt Q16563),0.015,-0.025,-0.001,-0.376 (active),0.004,0.16,-0.028,-0.009,-0.034,0.163
SLC22A18 (UniProt Q96BI1),0.072,0.026,-0.064,-0.094,–,0.147,-0.004,0.032,-0.001,0.033
SPA17 (UniProt Q15506),0.058,-0.012,0.019,-0.498 (active),0.009,0.303,-0.022,0.054,-0.076,0.25
SMIM1 (UniProt B2RUZ4),0.098,-0.028,-0.106,0.121,–,0.106,-0.019,0.034,-0.021,0.011
